Data published in PubChem BioAssay (NCATS).
Inconclusive results are not listed. Calls of active or inactive are those of the source. Calls follow the shape of the dose curve; as a rule, active = well fitted curve in the direction sought with a large enough effect; inconclusive = small, poorly fitted or top-dose-only effect, or another doubt; inactive = no such curve, though single readings can be large; an effect the other way counts as inactive or inconclusive.

Key:
[1] = Quantitative High-Throughput drug screen in 47 multiple myeloma cell lines against the NCATS MIPE library collection: JIM3_ECACC cell viability assay (AID 1918963; also: nearly all actives have a fitted effect of over 35% in size)
Outline: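 Inhibition of cell viability is measured here. Each line was plated at 500 cells per well, treated with MIPE 4.0 drugs, kept 48 hours at 37C, then assayed for ATP content by CellTiter-Glo luminescence.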

[2] = Quantitative High-Throughput drug screen in 47 multiple myeloma cell lines against the NCATS MIPE library collection: JIM1_ECACC cell viability assay (AID 1918964)
Outline: (§1)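 Approved and investigational drugs from MIPE 4.0 were added by pin tool to 500 cells per well. After 48 hours at 37C, ATP-based CellTiter-Glo luminescence indicated remaining viability.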

[3] = Quantitative High-Throughput drug screen in 47 multiple myeloma cell lines against the NCATS MIPE library collection: INA6_PLB cell viability assay (AID 1918965; also: nearly all actives have a fitted effect of over 55% in size)
Outline: (§2)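 qHTS of the MIPE 4.0 collection: 500 myeloma cells/well, 48 h drug exposure at 37C in 5% CO2, then CellTiter-Glo for 5 min at room temperature before luminescence reading.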

[4] = Quantitative High-Throughput drug screen in 47 multiple myeloma cell lines against the NCATS MIPE library collection: JJN3_DSMZ cell viability assay (AID 1918966; also: nearly all actives have a fitted effect of over 50% in size)
Outline: as §1

[5] = Quantitative High-Throughput drug screen in 47 multiple myeloma cell lines against the NCATS MIPE library collection: H1112_PLB cell viability assay (AID 1918967; also: nearly all actives have a fitted effect of over 30% in size)
Outline: as §1

[6] = Quantitative High-Throughput drug screen in 47 multiple myeloma cell lines against the NCATS MIPE library collection: Karpas25_ECACC cell viability assay (AID 1918968; also: nearly all actives have a fitted effect of over 35% in size)
Outline: as §1

[7] = Quantitative High-Throughput drug screen in 47 multiple myeloma cell lines against the NCATS MIPE library collection: KMS27_JCRB cell viability assay (AID 1918970); also: nearly all actives have a fitted effect of over 30% in size
Outline: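 CellTiter-Glo luminescence after 48 h drug exposure at 37 °C; 500 cells/well, 1536-well format, pin-tool compound addition; DMSO = 100%, media-only = 0% viability.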

[8] = Quantitative High-Throughput drug screen in 47 multiple myeloma cell lines against the NCATS MIPE library collection: KMS12BM_JCRB cell viability assay (AID 1918971); also: nearly all actives have a fitted effect of over 35% in size
Outline: (§3)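 Luminescent ATP measurement with CellTiter-Glo gives viability, scaled between DMSO-only wells (100%) and media-only wells (0%). Cells, 500 per well, faced library compounds for 48 hours at 37C.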

[9] = Quantitative High-Throughput drug screen in 47 multiple myeloma cell lines against the NCATS MIPE library collection: KMS12PE_JCRB cell viability assay (AID 1918972); also: nearly all actives have a fitted effect of over 30% in size
Outline: as §2

[10] = Quantitative High-Throughput drug screen in 47 multiple myeloma cell lines against the NCATS MIPE library collection: KMS21BM_JCRB cell viability assay (AID 1918974); settings: ATP luminescence, 48 h; viability: at 45.8 µM (top of the series) unless noted
Outline: as §1

[11] = Quantitative High-Throughput drug screen in 47 multiple myeloma cell lines against the NCATS MIPE library collection: KMS26_JCRB cell viability assay (AID 1918975); also: nearly all actives have a fitted effect of over 45% in size
Outline: as §3

[12] = Quantitative High-Throughput drug screen in 47 multiple myeloma cell lines against the NCATS MIPE library collection: MMM1_PLB cell viability assay (AID 1918976); also: nearly all actives have a fitted effect of over 35% in size
Outline: (§4)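 Viability after 48 h drug exposure was measured as ATP-dependent luminescence. Cells, 500 per well, sat at 37 °C under 5% CO2; DMSO wells set 100%, media-only wells 0%.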

[13] = Quantitative High-Throughput drug screen in 47 multiple myeloma cell lines against the NCATS MIPE library collection: MOLP8_DSMZ cell viability assay (AID 1918977); also: nearly all actives have a fitted effect of over 45% in size
Outline: as §4

[14] = Quantitative High-Throughput drug screen in 47 multiple myeloma cell lines against the NCATS MIPE library collection: NCIH929_DSMZ cell viability assay (AID 1918978); also: nearly all actives have a fitted effect of over 35% in size
Outline: as §4

[15] = Quantitative High-Throughput drug screen in 47 multiple myeloma cell lines against the NCATS MIPE library collection: OCIMY1_PLB cell viability assay (AID 1918979); also: nearly all actives have a fitted effect of over 35% in size
Outline: as §4

[16] = Quantitative High-Throughput drug screen in 47 multiple myeloma cell lines against the NCATS MIPE library collection: MM1R_ATCC cell viability assay (AID 1918981); also: nearly all actives have a fitted effect of over 35% in size
Outline: as §4

[17] = Quantitative High-Throughput drug screen in 47 multiple myeloma cell lines against the NCATS MIPE library collection: KMS20_JCRB cell viability assay (AID 1918973); also: nearly all actives have a fitted effect of over 45% in size
Outline: as §1

[18] = Quantitative High-Throughput drug screen in 47 multiple myeloma cell lines against the NCATS MIPE library collection: MM1S_ATCC cell viability assay (AID 1918980); also: nearly all actives have a fitted effect of over 45% in size
Outline: as §4

[19] = Quantitative High-Throughput drug screen in 47 multiple myeloma cell lines against the NCATS MIPE library collection: LP1_DSMZ cell viability assay (AID 1918982); also: nearly all actives have a fitted effect of over 35% in size
Outline: as §4

Measured: Potency
Potency is read from the fitted curve at half-maximal effect.

CC1(C)OC2=C(C(=O)c3ccccc3C2=O)[C@H](NCc2ccccc2)[C@H]1O
active: [1] 2.09 µM | [2] 2.64 µM | [3] 2.09 µM | [4] 3.72 µM | [5] 2.35 µM | [6] 590 nM | [7] 1.18 µM | [8] 8.33 µM | [9] 1480 nM | [10] 1.05 µM | [11] 5.26 µM | [12] 2.09 µM | [13] 2.96 µM | [14] 2.35 µM | [15] 4.18 µM | [16] 4.18 µM

CC1COC2(CCN(c3nc(=O)c4cc(C(F)(F)F)cc([N+](=O)[O-])c4s3)CC2)O1 (configuration not stated)
inactive: [1] | [2] | [3] | [4] | [5] | [6] | [13] | [14] | [15] | [16]

COc1ccc(-c2cc3c(C)nc(N)nc3n(C3CCC(OCCO)CC3)c2=O)cn1 (configuration not stated)
active: [1] 0.0662 µM | [2] 0.0074 µM | [3] 0.148 µM | [4] 0.0833 µM | [5] 0.662 µM | [6] 26.4 nM | [7] 0.0264 µM | [8] 0.059 µM | [17] 0.0264 µM | [11] 0.148 µM | [13] 0.0372 µM | [14] 0.0093 µM | [15] 0.0833 µM | [18] 0.0372 µM | [16] 0.0148 µM | [19] 0.0148 µM

Cc1cccc(C=NNc2cc(N3CCOCC3)nc(OCCc3ccccn3)n2)c1
active: [1] 2.35 µM | [2] 0.935 µM | [3] 14.8 µM | [6] 13200 nM | [8] 14.8 µM | [9] 332 nM | [17] 6.62 µM | [11] 0.118 µM | [12] 16.6 µM | [14] 14.8 µM | [18] 16.6 µM | [16] 6.62 µM | [19] 11.8 µM

COCCOc1ccc2c(c1)ncn2-c1ccc2cccc(N3CCC(N)CC3)c2n1
active: [1] 10.5 µM | [2] 5.9 µM | [3] 0.0469 µM | [4] 4.18 µM | [5] 6.62 µM | [6] 66.2 nM | [7] 1.66 µM | [8] 9.35 µM | [9] 37.2 nM | [17] 0.0743 µM | [11] 13.2 µM | [12] 23.5 µM | [14] 1.66 µM | [15] 2.64 µM | [16] 1.66 µM | [19] 2.09 µM

NC1(Cc2ccc(Cl)cc2)CCN(c2ncnc3[nH]ccc23)CC1
active: [1] 2.96 µM | [2] 2.96 µM | [3] 3.72 µM | [4] 13.2 µM | [6] 1870 nM | [7] 4.69 µM | [8] 18.7 µM | [17] 3.32 µM | [11] 6.62 µM | [13] 8.33 µM | [14] 0.935 µM | [18] 1.87 µM | [16] 5.9 µM

Cc1cc(Nc2cc(N3CCN(C)CC3)nc(C=Cc3ccccc3)n2)n[nH]1
active: [1] 7.62 µM | [2] 4.81 µM | [3] 3.4 µM | [5] 38.2 µM | [6] 8550 nM | [7] 15.2 µM | [8] 48.1 µM | [17] 4.29 µM | [11] 21.5 µM | [12] 30.3 µM | [13] 9.59 µM | [14] 6.79 µM | [15] 5.4 µM | [16] 13.6 µM | [19] 34 µM

CC(C)c1cc(-c2n[nH]c(=O)n2-c2ccc3c(ccn3C)c2)c(O)cc1O
active: [1] 0.0264 µM | [2] 0.0148 µM | [3] 0.0264 µM | [4] 0.0418 µM | [6] 20.9 nM | [7] 0.0264 µM | [8] 0.0372 µM | [9] 33.2 nM | [17] 0.0296 µM | [11] 0.0372 µM | [12] 0.0743 µM | [14] 0.0209 µM | [15] 0.0469 µM | [18] 0.059 µM | [16] 0.0469 µM

COc1cc(C(C)C)c2c(c1)S(=O)(=O)N(COc1cc(=O)n3cccc(OCCN4CCCCC4)c3n1)C2=O
inactive: [15]
active: [1] 18.7 µM | [2] 18.7 µM | [3] 13.2 µM | [4] 5.26 µM | [5] 14.8 µM | [6] 13200 nM | [7] 18.7 µM | [9] 23500 nM | [17] 18.7 µM | [10] 18.7 µM | [14] 20.9 µM | [18] 11.8 µM
